Molecules are shown by their SMILES. Compounds without any hit were thinned out: in the full panel of roughly 83,000, 20% have a hit.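 Single-concentration screen, 48 h exposure, 96-well plates. Endpoint: percent growth. Below 10 = active.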 Values without a mark were called inactive. Active and inactive are the calls of the source.

Common to all, as to test: NCI-60 one-dose screen, 48 h (100 = growth as untreated, 0 = no growth, -100 = all killed)
Holding throughout (details): 10 µM unless noted

Assay [1] relates to SK-MEL-2 melanoma.
Assay [2] deals with EKVX NSCLC.
Assay [3] deals with SN12C renal.
The subject of assay [4] is UO-31 renal.
The test system of assay [5] is TK-10 renal.
Assay [6] deals with CAKI-1 renal.
For assay [7], the system named is A498 renal.
For assay [8], the system named is CCRF-CEM leukemia.
Assay [9] relates to MOLT-4 leukemia.
The subject of assay [10] is SR leukemia.
The subject of assay [11] is RPMI-8226 leukemia.
Assay [12] relates to OVCAR-8 ovarian.
For assay [13], the system named is OVCAR-5 ovarian.
For assay [14], the system named is OVCAR-4 ovarian.
In assay [15] the test system is SK-OV-3 ovarian.
In assay [16] the test system is IGROV1 ovarian.
The subject of assay [17] is HS 578T breast.
Assay [18] concerns NCI/ADR-RES ovarian.
Assay [19] deals with OVCAR-3 ovarian.
The test system of assay [20] is ACHN renal.

With `CCOc1nc(-c2ccccc2)cc2c(O)c(C(=O)N/N=C/c3ccc(O)cc3O)[nH]c(=O)c12`, the growth in [1] is -8.71% (active); in [2], 36.2%; in assay [3], 39.1%; in assay [4] it was -13.2% (active); in [5] it was 52.1%; in [6], 8.55% (active). Moreover, the growth is 65.3% in assay [7]; -33.9% (active) in assay [8]; 17.3% in assay [9]; 27% in assay [10]; 38% in assay [11]; 14.5% in assay [12]. The growth in assay [13] is 43.6%; in assay [14], 39.3%; in assay [15], 41.6%; in assay [16] it was 15.6%; in assay [17], 82.9%; in assay [18], -40.1% (active).
Consider `O=C1c2ccccc2OC=C(c2ccccc2)N1CCCCNc1ccc(S(=O)(=O)Nc2ncccn2)cc1`, for which the growth is 99.1% in assay [1]; 90% in assay [2]; 99.1% in [3]; 85.7% in assay [4]; 96.6% in assay [5]; 80.2% in assay [7]. Besides, the growth was 75.6% in assay [8]; 85.3% in assay [9]; 78.9% in assay [10]; 83.2% in assay [11]; 92.2% in [12]; 105% in [13]. The growth in [14] was 106%; in assay [15] it was 96.6%; in assay [16] it was 104%; in [17], 92.8%; in [18] it was 98.6%.
In the case of `O=C1NC(=S)NC(=O)C1CC(=O)n1c(-c2ccccc2)nc2ccccc21`, the growth in assay [1] was 110%; in [2], 82.4%; in assay [3], 95.8%; in assay [4], 73.5%; in [5], 143%; in assay [6] it was 77.2%. The growth in [7] is 89%; in assay [8], 110%; in assay [9], 99.9%; in [11], 108%; in assay [12], 95.3%; in [13], 99.5%. Further, the growth in assay [14] is 98.1%; in assay [15], 90.4%; in [16], 84.2%; in assay [19] it was 103%; in [17], 98.9%; in assay [18], 104%.
Consider `COc1ccc2c(c1)O/C(=C\c1cccc(OCC(=O)Nc3nc4c(s3)CCCC4)c1)C2=O`, for which the growth in assay [1] is 82.5%; in [2], 90.2%; in assay [3], 53.8%; in assay [5], 115%; in assay [20] it was 97.4%; in [6] it was -100% (active). The growth in assay [7] was 88.8%; in assay [8], -67.9% (active); in [9], 25.3%; in [11], 49.6%; in assay [12], -23.4% (active); in [13] it was 103%. Further, the growth in [14] was 62.4%; in assay [15] it was 90.9%; in assay [17], 84%; in [18], -9.46% (active).
Take `COc1cccc(-c2nc(SCC(=O)Nc3ccc(C(=O)/C=C/c4ccc(OC)c(OC)c4)cc3)[nH]c(=O)c2C#N)c1`: the growth in assay [1] is 96.6%; in [2] it was 87.7%; in assay [4] it was 79.3%; in assay [5], 109%; in [20], 86.6%; in assay [6], 88.4%. Also, the growth in assay [7] is 97.2%; in [8], 90%; in assay [9], 74.8%; in assay [10], 60.6%; in [11], 93.3%; in assay [12], 99.2%. Further, the growth in [13] was 110%; in [14], 80.8%; in assay [15] it was 90.5%; in assay [16], 103%; in [19] it was 83.6%; in assay [17], 82.4%. Moreover, the growth in [18] is 93.6%.
On to `COc1cccc(-c2nc3sccn3c2-c2ccnc(NCCNS(=O)(=O)c3ccc(F)cc3)c2)c1`, for which the growth in assay [1] is 21.3%; in [2] it was 28.2%; in assay [3], 27.1%; in [4] it was 16.7%; in assay [5] it was 46.5%; in assay [6] it was 18.4%. In addition, the growth was 18.2% in assay [7]; 14.2% in assay [8]; 7.99% (active) in assay [9]; -14.1% (active) in assay [11]; 20.1% in assay [12]; 49.3% in assay [13]. The growth in assay [14] was 22.3%; in assay [15], 43.7%; in assay [16] it was 28.6%; in [17], 52.4%; in assay [18] it was 10.7%.
In the case of `O=C1CSC(=S)N1CCc1ccc(O)cc1`, the growth is 103% in assay [1]; 97.8% in [2]; 81.6% in assay [3]; 60.3% in assay [4]; 68.7% in assay [5]; 81.4% in assay [6]. Moreover, the growth was 97% in assay [7]; 51.1% in assay [8]; 93.4% in assay [9]; 26.4% in assay [10]; 37.9% in assay [11]; 92.6% in assay [12]. Moreover, the growth is 101% in [13]; 89.5% in assay [14]; 99.2% in [15]; 101% in [16]; 78.3% in assay [19]; 84.3% in assay [17]. Besides, the growth in assay [18] was 94.7%.
As to `NC(=NCCCOc1ccc(Cl)cc1)Nc1ccc(C(F)(F)F)cc1`, the growth in assay [1] is 41.3%; in assay [2], 50.5%; in assay [4] it was 37.1%; in [5], 76.1%; in assay [20], 9.43% (active); in assay [6], 60.5%. Also, the growth is 35% in [7]; 3.2% (active) in [8]; 4.99% (active) in [9]; -1.68% (active) in assay [11]; 66.3% in assay [12]; 48.4% in assay [13]. Moreover, the growth is 34% in assay [14]; 78.1% in [15]; -20.5% (active) in assay [16]; 58.3% in assay [19]; 52.4% in [17]; 62.8% in assay [18].
Consider `CCCCC[C@H]1C/C=C2/C(=O)C=C[C@@H]2C/C=C\CCCC(=O)O1`, for which the growth in assay [1] was -75.9% (active); in [2], -18% (active); in [4] it was -96.5% (active); in assay [5], -59.4% (active); in assay [20], -91% (active); in assay [6], 8.56% (active). Also, the growth in assay [8] was -0.835% (active); in [9], -3.81% (active); in [10], -3.55% (active); in assay [11] it was -13.4% (active); in assay [12], 5.97% (active); in assay [13], -9.16% (active). Moreover, the growth is 14.1% in [14]; -11.6% (active) in assay [15]; -42.8% (active) in assay [16]; -58.8% (active) in [19]; 23.3% in assay [17]; 10.3% in assay [18].

Source of the values: PubChem BioAssay (NCI).
